Data on 97 compounds can be found in PubChem BioAssay AID1445 (SRMLSC, 2008).

Hit rate of the full screen: of about 220,000 compounds, about 910 (0.41%) were called active.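 Rule for the calls: active = primary inhibition above the hit cutoff, then over 50% inhibition at one or more dose response concentrations (cut at about 23% in these data, passing the limit was not always enough); inconclusive = conflicting primary data, or primary hits not chosen for dose response; inactive = low primary inhibition, or under 50% at every dose.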 Shown is part of a subset that was picked to be rich in actives. Potency and affinity values are given separately.

The target in the assay is Aminopeptidase N (Plasmodium falciparum (isolate 3D7)) (UniProt O96935). Description: P. falciparum M1AAP inhibitors, biochemical, fluorogenic H-Leu-NHMec substrate, 1536-well (AID 1445).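 Note: plate controls were DMSO full reaction for no effect and no enzyme background for full effect.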 Particulars: recombinant M1AAP, H-Leu-NHMec fluorogenic kinetic assay; at 30 µM, stronger effect = higher value unless noted.
Aminopeptidase N (Plasmodium falciparum (isolate 3D7)), sequence (O96935 whole entry, looked up): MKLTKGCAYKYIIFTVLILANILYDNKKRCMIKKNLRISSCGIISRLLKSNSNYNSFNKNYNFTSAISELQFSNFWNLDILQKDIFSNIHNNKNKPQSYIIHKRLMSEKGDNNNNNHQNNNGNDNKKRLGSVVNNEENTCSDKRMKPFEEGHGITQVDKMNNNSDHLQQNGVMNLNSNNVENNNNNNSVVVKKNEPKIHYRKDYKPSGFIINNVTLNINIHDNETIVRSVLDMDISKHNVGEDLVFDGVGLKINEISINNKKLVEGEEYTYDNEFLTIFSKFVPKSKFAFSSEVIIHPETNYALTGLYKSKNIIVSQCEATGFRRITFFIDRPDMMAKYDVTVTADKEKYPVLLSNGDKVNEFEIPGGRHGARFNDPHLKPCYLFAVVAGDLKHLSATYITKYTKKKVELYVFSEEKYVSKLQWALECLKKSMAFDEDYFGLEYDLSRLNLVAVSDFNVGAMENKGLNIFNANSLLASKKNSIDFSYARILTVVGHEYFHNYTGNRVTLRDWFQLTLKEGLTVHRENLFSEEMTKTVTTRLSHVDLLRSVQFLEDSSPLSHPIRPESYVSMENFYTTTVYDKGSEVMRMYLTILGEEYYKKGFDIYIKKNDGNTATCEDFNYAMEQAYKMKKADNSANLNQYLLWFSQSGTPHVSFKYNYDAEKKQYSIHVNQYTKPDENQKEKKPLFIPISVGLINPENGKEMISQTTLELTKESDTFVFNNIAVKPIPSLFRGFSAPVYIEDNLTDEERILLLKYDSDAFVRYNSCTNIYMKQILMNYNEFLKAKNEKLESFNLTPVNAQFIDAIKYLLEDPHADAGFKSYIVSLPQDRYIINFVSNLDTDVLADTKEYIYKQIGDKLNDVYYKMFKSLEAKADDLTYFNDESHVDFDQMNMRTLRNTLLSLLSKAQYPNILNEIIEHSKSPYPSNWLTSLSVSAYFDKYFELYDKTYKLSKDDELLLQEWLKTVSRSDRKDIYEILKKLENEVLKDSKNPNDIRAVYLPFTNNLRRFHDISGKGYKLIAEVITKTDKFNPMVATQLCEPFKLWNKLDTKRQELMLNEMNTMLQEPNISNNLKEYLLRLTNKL
With `CC(C)c1ccc(-c2nnc(N)s2)cc1`, the inhibition was -1.69% (inactive).

For the compound `Clc1cnc(N/N=C/c2cccs2)c(Cl)c1`, the inhibition was 4.04% (inactive).

Turning to `COc1ccc2cc1Oc1ccc(cc1)C[C@H]1c3c(cc4c(c3Oc3cc5c(cc3OC)CCN(C)[C@@H]5C2)OCO4)CCN1C`, the inhibition was 2.7% (inactive).

Turning to `CCOc1ccc(C(Nc2cccnc2)c2cc(Cl)c3cccnc3c2O)cc1` (configuration not stated), the inhibition was -6.83% (inactive).

Turning to `COc1ccc(C=O)cc1CSc1nnc(COc2cccc3cccnc23)o1`, the inhibition is 3.48% (inactive).

For the compound `Fc1ccc(CN2CCSCC2)cc1Br`, the inhibition is 0.38% (inactive).

On to `CCc1nnc(NS(=O)(=O)c2ccc(NC(=S)NC(=O)/C=C/c3ccc(OC)cc3)cc2)s1`, for which the inhibition was 2.25% (inactive).

Regarding `c1ccc(NC2=Nc3cccc4cccc2c34)cc1`, the inhibition was 1.68% (inactive).

With `CC(=O)/C(N=Nc1ccc(C(=O)O)cc1)=C(\C)O`, the inhibition was 7.52% (inactive).

For the compound `Cc1ccc(CSCC(=O)N/N=C/c2sccc2C)cc1`, the inhibition was -0.66% (inactive).

For `O=C(Nn1c(-c2ccccc2)nc2ccccc2c1=O)c1ccco1`, the inhibition is 15.6% (inactive).

Take `CCOC(=O)c1c(NC(=O)CSc2nnc(C)c(=O)[nH]2)sc(C)c1C`: the inhibition is 6.77% (inactive).

For `COc1cccc(C(=O)Nc2cc(C(=O)NCCc3ccccc3)ccc2Cl)c1`, the inhibition is 24.9% (active).

With `CCc1nnc(NS(=O)(=O)c2ccc(NC(=S)NC(=O)c3ccncc3)cc2)s1`, the inhibition is 4.45% (inactive).

As to `CC(C)(C)NC(=O)Cn1c(-c2nonc2N)nc2ccccc21`, the inhibition is 8.2% (inactive).

Regarding `COCCN(C(=O)CN1CCN(S(=O)(=O)c2ccc(F)cc2)CC1)c1c(N)n(Cc2ccccc2)c(=O)[nH]c1=O`, the inhibition was 7.35% (inactive).

In the case of `CC(=O)CC(c1ccc([N+](=O)[O-])cc1)c1c(O)c2ccccc2oc1=O` (configuration not stated), the inhibition was 0.61% (inactive).

On to `N#Cc1cc(C(=O)c2cc(F)ccc2O)cn(Cc2ccccc2)c1=O`, for which the inhibition was 7.68% (inactive).

With `CCCn1c2c(c(O)c(C(=O)Nc3ncccc3O)c1=O)CCCC2`, the inhibition was 25.1% (active).

Consider `O=S(=O)(Nc1nc2ccc(S(=O)(=O)N3CCCCC3)cc2s1)c1ccccc1`, for which the inhibition was 23.2% (inactive).

For `CC(=O)Nc1cccc(NS(=O)(=O)c2ccccc2[N+](=O)[O-])c1`, the inhibition was -4.08% (inactive).

Consider `COc1ccc(F)cc1S(=O)(=O)Nc1ccc(C)cc1`, for which the inhibition was -1.13% (inactive).

Consider `Cc1cccc(NC(=O)CC2SC(=O)N(c3ccccc3)C2=O)c1` (configuration not stated), for which the inhibition was 0.32% (inactive).

In the case of `CCOC(=O)CCCCC(=O)c1[nH]c(=O)[nH]c1CSc1nc(-c2ccccc2)c(C#N)c(=O)[nH]1`, the inhibition is 23.6% (active).

On to `CC(=O)NS(=O)(=O)c1ccc(N=c2ssc3c2-c2cc(C)c(C)cc2NC3(C)C)cc1`, for which the inhibition is 13.3% (inactive).

Consider `Cc1nc(NS(=O)(=O)c2ccccc2)sc1C(=O)NN`, for which the inhibition was 6.77% (inactive).

In the case of `O=C(N/N=C\c1cccnc1)C1c2ccccc2Oc2ccccc21`, the inhibition was 3.5% (inactive).

Take `Cc1oc2c(C)c3oc(=O)c4c(c3cc2c1C)CCC4`: the inhibition is 9.19% (inactive).

With `O=C(NN=C1CCN(Cc2ccccc2)CC1)c1ccccc1O`, the inhibition was 8.75% (inactive).

As to `COc1cc(/C=N/Nc2nc(Nc3ccc(C)cc3)nc(-n3nc(C)cc3C)n2)cc(OC)c1OC`, the inhibition was 0.21% (inactive).

With `O=c1c2ccccc2nc(SCc2cn3ccsc3n2)n1-c1ccc(F)cc1`, the inhibition was -8.24% (inactive).

On to `OCCC1CN(Cc2c(F)cccc2Cl)CCN1C1CCCC1` (configuration not stated), for which the inhibition was -1.58% (inactive).

For the compound `CCOc1cc(CNc2ccccc2)cc(Br)c1OCc1ccccc1F`, the inhibition was 6.06% (inactive).

With `O=C(O)c1cccc(N2C(=O)c3ccc4c5c(ccc(c35)C2=O)C(=O)N(c2cccc(C(=O)O)c2)C4=O)c1`, the inhibition is 11.6% (inactive).

Regarding `CCCCCn1c(-c2ccco2)nc2nc3ccccc3nc21`, the inhibition is 13% (inactive).

In the case of `O=C(CSc1nnc(CNc2ccc(Cl)cc2)o1)Nc1nc2ccccc2s1`, the inhibition is -13% (inactive).

In the case of `COc1ccc(C(C(=O)NC2CCCCC2)N(C(=O)c2sc(C)nc2C)c2ccccc2)cc1` (configuration not stated), the inhibition was -2.38% (inactive).

For the compound `CCC1=NN2C(=N)/C(=C\c3cccn3-c3ccc(Br)cc3)C(=O)N=C2S1`, the inhibition is 4.13% (inactive).

Take `Cc1ccc(S(=O)(=O)NN=C2CCN(Cc3ccccc3)CC2)cc1`: the inhibition was 4.22% (inactive).

With `O=C(CN1CCOCC1)Nc1c(-c2ccccc2)c2cc(Br)ccc2[nH]c1=O`, the inhibition is 28.2% (active).

Turning to `CC1=C(C(=O)c2ccccc2)C(c2ccc(OC(F)F)cc2)NC(=S)N1` (configuration not stated), the inhibition was 3.11% (inactive).

With `Cn1c(CNc2nc3ccccc3n2C)nc2ccccc21`, the inhibition was -11.6% (inactive).

As for `O=C(COc1ccccc1[N+](=O)[O-])Nc1ccc(Br)cc1`, the inhibition was -3.79% (inactive).

Consider `CCN(CC)Cc1c(O)ccc2c(-c3ccccc3)cc(=O)oc12`, for which the inhibition is 8.74% (inactive).

Regarding `COCc1cc(C)n(CC(=O)Nc2ccc(Cl)cc2Cl)c(=O)c1C#N`, the inhibition is 10.9% (inactive).

`O=S(=O)(Nc1cccnc1)c1cc(Cl)ccc1Cl`: the inhibition was 25.4% (active).

Consider `O=C(Nc1cccc(-c2nc3ccccc3o2)c1)c1cccnc1`, for which the inhibition is 8.84% (inactive).

On to `C/C=C/c1ccc(OCCCCOc2ccc(OC)cc2)c(OC)c1`, for which the inhibition was -1.18% (inactive).

Regarding `COC(=O)c1ccc(C)c(NS(=O)(=O)c2ccc3c(c2)OCCO3)c1`, the inhibition was 9.88% (inactive).

On to `Cc1ccc(OCc2nc(-c3ccccn3)n[nH]2)cc1`, for which the inhibition is -24.5% (inactive).

As to `CCC(C)Nc1nc(OC(C(F)(F)F)C(F)(F)F)nc(OC(C(F)(F)F)C(F)(F)F)n1` (configuration not stated), the inhibition was 9.34% (inactive).

For the compound `O=C(NCc1ccc2c(c1)OCO2)C1CCCN(S(=O)(=O)c2cccs2)C1` (configuration not stated), the inhibition is 24.9% (active).

As to `O=C(NCc1ccccn1)C(=O)NCc1ccccn1`, the inhibition is 5.31% (inactive).

Consider `Cc1cc(Cl)n2c(nc3ccccc32)c1C#N`, for which the inhibition is -0.99% (inactive).

With `Cc1ccc(Cl)cc1NC(=O)c1cccc(OC(F)F)c1`, the inhibition was 5.73% (inactive).

`CCCCC1NC(C(=O)O)CS1` (configuration not stated): the inhibition was -4.57% (inactive).

Regarding `COc1ccc(OC)c(S(=O)(=O)N2CCC(C(=O)NCc3ccccc3)CC2)c1`, the inhibition is 57.9% (active).

Take `COc1ccc(C2c3ccc(O)cc3Oc3ncn(CCCO)c(=N)c32)cc1` (configuration not stated): the inhibition was 8.86% (inactive).

Take `COc1ccc(-n2c(NC(=O)c3ccc(Br)o3)c(C#N)c3nc4ccccc4nc32)cc1`: the inhibition was 1.59% (inactive).

As for `CC(/C=C1\SC(=S)N(NC(=O)c2ccc(O)cc2)C1=O)=C\c1ccccc1`, the inhibition was 4.4% (inactive).

Turning to `O=C(NNS(=O)(=O)c1ccccc1F)c1sccc1-n1cccc1`, the inhibition was 1.58% (inactive).

Turning to `O=C(OCC(=O)N1CCc2ccccc21)c1nc(Cl)ccc1Cl`, the inhibition is 0.15% (inactive).

Consider `N/C(=N\OC(=O)CCCOc1ccccc1)c1ccncc1`, for which the inhibition was 2.2% (inactive).

`CCOC(=O)c1c(N2C(=O)Nc3ccccc3N2O)sc2c1CCCC2`: the inhibition was 4.01% (inactive).

With `CC(C)Cn1c(-c2ccncc2)n[nH]c1=S`, the inhibition is -1.73% (inactive).

As for `C=CCn1c(CNc2ccc(C)cc2)nnc1SCC(=O)N/N=C/c1ccc(O)cc1O`, the inhibition is 37% (active).

With `COC(=O)Cc1c(C)c2ccc(OC(C)C)cc2oc1=O`, the inhibition was 4.34% (inactive).

`COc1ccc(N(CC(=O)Nc2ccccc2C(=O)O)S(=O)(=O)c2ccc(C)c([N+](=O)[O-])c2)cc1`: the inhibition is 6.07% (inactive).

Take `CCOC(=O)C1=C(O)/C(=C/c2ccc(OCC(=O)O)c(OC)c2)SC1=Nc1ccc(OCC)cc1`: the inhibition is 13.2% (inactive).

Take `Nc1ccnn1Cc1ccc(Br)s1`: the inhibition was 14.7% (inactive).

Take `CC12CC(NC(=O)N1Cc1ccccc1)c1ccccc1O2` (configuration not stated): the inhibition was 25.3% (active).

Consider `O=C(O)c1ccc(-c2nc(-c3ccccc3)c(-c3ccccc3)[nH]2)cc1`, for which the inhibition is 23.1% (inactive).

In the case of `CCN(CC)CCSc1nc2ccc(OC)cc2[nH]1`, the inhibition is 1.77% (inactive).

Regarding `COc1ccccc1-c1c(NC(=O)c2ccco2)n(C)c2ccccc2c1=O`, the inhibition is 5.76% (inactive).

On to `CN(C)CCNc1oc(/C=C/c2ccccc2)nc1C#N`, for which the inhibition is 20.7% (inactive).

As to `O=C1c2ccccc2C(=O)N1c1ccc(-c2nc3ccccc3o2)cc1`, the inhibition was -1.24% (inactive).

Consider `CC(=O)c1cccc(NC(=O)C2CC(=O)N(c3cccc(C)c3C)C2)c1` (configuration not stated), for which the inhibition is -2.91% (inactive).

Turning to `COc1ccc(NC(=O)CN2C(=O)c3ccccc3Sc3ccc(C(=O)N4CCOCC4)cc32)c(OC)c1`, the inhibition was 9.02% (inactive).

As to `CC1CCCCN1C(=O)c1cc(-c2ccc(Cl)c(Cl)c2)on1` (configuration not stated), the inhibition was -16.2% (inactive).

Take `CC(/C=C/c1ccccc1)=N\NC(=O)c1cc(C)nc2ccccc12`: the inhibition is 7.74% (inactive).

Take `Cc1ccc(S(=O)(=O)CCc2nnc(NC(=O)c3cccs3)s2)cc1`: the inhibition is -1.23% (inactive).

Turning to `O=C(N/N=C/c1cc(Br)ccc1O)Nc1ccccc1`, the inhibition is 2.93% (inactive).

`Cc1ccc(C(=O)Nc2ccccc2C(=O)O)cc1NC(=O)COc1c(C)cccc1C`: the inhibition was 4.7% (inactive).

Turning to `COc1ccc(OC)c(C(C)NC(=O)c2ccc(Br)cc2)c1` (configuration not stated), the inhibition was 6.29% (inactive).

Regarding `COc1cc(/C=C/C(=O)O)cc(S(=O)(=O)Nc2ccc(F)cc2)c1OC`, the inhibition is 5.47% (inactive).

For the compound `COC(=O)c1sccc1S(=O)(=O)Nc1ccc(S(N)(=O)=O)cc1`, the inhibition is 2.58% (inactive).

For `CC(C)(C)N1C(=O)c2ccccc2NC(=O)N1Cc1ccc(Br)cc1`, the inhibition is 2.07% (inactive).

For `CCOC(=O)N1CCN(c2c(N3CCN(c4cccc(C(F)(F)F)c4)CC3)c(=O)c2=O)CC1`, the inhibition is 4.51% (inactive).

As to `CCC(O)(CC)C(=O)N/N=C/c1cc(Br)cc(Br)c1O`, the inhibition was 30.1% (inactive).

In the case of `CC(C)(C)NC(=O)CSc1nnc(SCC(=O)NC(C)(C)C)s1`, the inhibition was 1.09% (inactive).

As for `CCOC(=O)c1[nH]cnc1C(=O)Nc1ccccc1`, the inhibition is 19.7% (inactive).

Regarding `CCOc1ccc(NS(=O)(=O)c2ccc3[nH]c(=O)c(=O)[nH]c3c2)cc1`, the inhibition was 10.4% (inactive).

As to `CCc1cc2c(=O)c(-c3nc4ccccc4n3C)c(COCC(=O)O)oc2cc1O`, the inhibition is 6.97% (inactive).

Take `Cc1ccc(N2/C(=N/c3nc(C)cc(C)n3)NC(=O)CC2C(=O)O)cc1` (configuration not stated): the inhibition was -5.89% (inactive).

Turning to `CCS(=O)(=O)N1CCC(C(=O)NCc2cccs2)CC1`, the inhibition is 10.2% (inactive).

As for `N#Cc1c(NC(=O)CSc2nnc(-c3ccccc3)o2)sc2c1CCCC2`, the inhibition was 21.3% (inactive).

For the compound `O=C(CCn1c(=O)oc2ccccc21)Nc1ccc2c(c1)OCCO2`, the inhibition was -5.19% (inactive).

As a reminder, the inhibition is the change of the read-out against control, counted positive when it falls.
